The values that follow come from PubChem BioAssay (NCI).

Test systems include T-47D breast; BT-549 breast; MDA-MB-435 melanoma; SW-620 colon; MCF7 breast; HCT-116 colon; HCC-2998 colon; KM12 colon.
Holding throughout (assay): NCI-60 one-dose screen, 48 h (100 = growth as untreated, 0 = no growth, -100 = all killed)
What all share (conditions): 10 µM unless noted

Compounds without any hit were thinned out: in the full panel of roughly 83,000, 20% have a hit.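 Assay: single dose, 48 h. Readout: percent growth (0 = no net growth; negative = cell death). Active: <10.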 Unmarked numbers belong to inactive results. Calls of active or inactive are those of the source.

As for `COc1cc(C(=O)c2c(-c3ccccc3)oc3c(OC)cccc23)cc(OC)c1OC`, the growth in the experiment with T-47D breast was 58.2%; with BT-549 breast it was -5.83% (active); in the experiment on MDA-MB-435 melanoma it was -28.9% (active); in the experiment on SW-620 colon, 20.1%; in the experiment with MCF7 breast it was 10.1%; with HCT-116 colon, -8.11% (active). In addition, the values for the growth with HCC-2998 colon and in the experiment with KM12 colon were -4.94% (active) and 3.21% (active), respectively.
For the compound `N#Cc1cccc(C2C3=C(COC3=O)N(CCO)c3cc4c(cc32)OCO4)c1` (configuration not stated), the growth was 20.8% in the experiment on T-47D breast; 38.7% with BT-549 breast; 0.432% (active) in the experiment with MDA-MB-435 melanoma; 16.3% in the experiment with SW-620 colon; 22.4% with MCF7 breast; 17% in the experiment on HCT-116 colon. For the same compound, the growth in the experiment on HCC-2998 colon is 83.5%; in the experiment with KM12 colon, 27.9%.
Take `CNC1=C([N+](=O)[O-])C(c2ccc(OC)cc2)C(C#N)=C(c2cccs2)O1` (configuration not stated): the growth was 91.7% in the experiment on T-47D breast; 117% in the experiment with BT-549 breast; 108% with MDA-MB-435 melanoma; 106% with SW-620 colon; 96% in the experiment on MCF7 breast; 109% in the experiment on HCT-116 colon. In addition, the growth in the experiment on HCC-2998 colon is 109%; in the experiment with KM12 colon, 103%.
On to `CCS/C(Nc1ccccc1)=C(\C#N)C(=O)Nc1ccc(OC)cc1`, for which the growth with T-47D breast was 25.4%; in the experiment on BT-549 breast, 40.5%; in the experiment on MDA-MB-435 melanoma, -47.9% (active); with SW-620 colon, 18%; in the experiment on MCF7 breast it was 19%; with HCT-116 colon, 14.3%. For the same compound, the figures for the growth in the experiment with HCC-2998 colon and in the experiment with KM12 colon were 55.2% and 31%, respectively.
`Oc1c(CN2CCOCC2)cc(COCc2ccccc2)c2cccnc12`: the growth in the experiment on T-47D breast was 10.4%; in the experiment on BT-549 breast it was 36.4%; with MDA-MB-435 melanoma it was 46.8%; in the experiment on SW-620 colon it was 28.9%; in the experiment with MCF7 breast, 9.26% (active); in the experiment with HCT-116 colon, 21.6%. Further, the growth with HCC-2998 colon is 54.2%; in the experiment on KM12 colon, 35.6%.
Consider `CC1=C2[C@@H](CC1)[C@]1(C)O[C@@](C3CCCCC3)(C[C@H]1OC(=O)CO)[C@H]2OC(=O)/C=C/c1ccccc1`, for which the growth in the experiment with T-47D breast was 46.1%; in the experiment on BT-549 breast, -1.1% (active); with MDA-MB-435 melanoma, 95.9%; in the experiment with SW-620 colon it was 86.5%; in the experiment with MCF7 breast it was 57.6%; in the experiment on HCT-116 colon it was 76.3%. Also, the growth in the experiment with HCC-2998 colon is 81.8%; with KM12 colon, 79.6%.
As to `O=C1Nc2ccccc2C1(c1c[nH]c2ccccc12)c1c[nH]c2ccccc12`, the growth with T-47D breast was -21.2% (active); in the experiment with BT-549 breast, -17.7% (active); with MDA-MB-435 melanoma, 85%; in the experiment with SW-620 colon, 77%; in the experiment with MCF7 breast, -1.78% (active); with HCT-116 colon it was 36.6%. Further, the results for the growth in the experiment on HCC-2998 colon and in the experiment on KM12 colon were 26.4% and 11.9%, respectively.
For the compound `Cn1c2c(c3ccc(Cl)c(Cl)c31)C(C#N)C(C)(C)NC2=O` (configuration not stated), the growth in the experiment on T-47D breast is 74.2%; with BT-549 breast it was 88.1%; in the experiment on MDA-MB-435 melanoma, 80.9%; with SW-620 colon, 67.5%; in the experiment on MCF7 breast it was 95.3%; in the experiment on HCT-116 colon, 76.9%. The growth in the experiment on HCC-2998 colon was 91.8%; in the experiment with KM12 colon it was 91.9%.
On to `CC/C=C\CCC/C=C1/C(=O)C=C[C@@H]1C/C=C\CCCC(=O)OC`, for which the growth with T-47D breast is 34.4%; with BT-549 breast, -25% (active); in the experiment with MDA-MB-435 melanoma it was -22.3% (active); in the experiment with SW-620 colon it was 3.05% (active); in the experiment on MCF7 breast it was 17%; with HCT-116 colon, -52.4% (active). The growth with HCC-2998 colon is 8.12% (active); with KM12 colon, -20.6% (active).
Turning to `COc1cccc(CNc2c3ccccc3nc3ccccc23)c1`, the growth is 45.9% in the experiment with T-47D breast; 68.7% in the experiment with BT-549 breast; 43% in the experiment on MDA-MB-435 melanoma; 25.5% in the experiment on SW-620 colon; 14.6% in the experiment with MCF7 breast; 9.89% (active) in the experiment on HCT-116 colon. Besides, the growth in the experiment with HCC-2998 colon is 39.3%; in the experiment with KM12 colon, 35.9%.
In the case of `Cc1cn(-c2cc(NC(=O)c3cncc(C#Cc4c(N)ncc5ccc(F)cc45)c3)cc(C(F)(F)F)c2)cn1`, the growth is 65.8% with T-47D breast; 86.4% in the experiment with BT-549 breast; 36.6% in the experiment with MDA-MB-435 melanoma; 33.3% in the experiment on SW-620 colon; 31.5% with MCF7 breast; 19.4% in the experiment on HCT-116 colon. The figures for the growth with HCC-2998 colon and with KM12 colon were 77.4% and 14.1%, respectively.
For the compound `CC/C(Cc1ccccc1)=C(\c1ccc(OCCCN(C)C)cc1)c1ccc(OC(=O)NCc2ccccc2)cc1`, the growth in the experiment with T-47D breast is 52.7%; in the experiment with BT-549 breast, 95%; in the experiment with MDA-MB-435 melanoma, 77.6%; with SW-620 colon, 14.5%; in the experiment on MCF7 breast, 15.6%; in the experiment with HCT-116 colon, 10.4%. The growth was 70.4% in the experiment with HCC-2998 colon and 72.8% with KM12 colon.
With `Cc1ccc2c(-c3nnc(N)s3)cc(=O)oc2c1C`, the growth in the experiment on T-47D breast was 72.9%; with BT-549 breast, 101%; in the experiment with MDA-MB-435 melanoma it was 96.1%; in the experiment with SW-620 colon it was 97.8%; in the experiment on MCF7 breast it was 93.4%; in the experiment with HCT-116 colon it was 95.6%. For the same compound, the growth was 113% in the experiment with HCC-2998 colon and 105% in the experiment with KM12 colon.
As to `Nc1[nH]n2cc(-c3ccc(F)cc3)nc2c1N=Nc1ccc(S(N)(=O)=O)cc1`, the growth in the experiment with T-47D breast was 77.8%; in the experiment on BT-549 breast, 73.9%; with MDA-MB-435 melanoma, 78.4%; with SW-620 colon, 76.7%; with MCF7 breast, 87.7%; with HCT-116 colon, 62.7%. Also, the growth in the experiment with HCC-2998 colon is 90.8%; in the experiment with KM12 colon, 73.1%.
